Rows were chosen to be rich in hits. Some 4.2% of all compounds tested hit in one or more screens of this group.
D1 potentiator – enhances dopamine response at the human D1 receptor; HEK293 TREx D1 cells, calcium flux, dopamine EC20 potentiation; 0.036% of 360,000 active; AID 504651; P21728; potentiation, % at 10 µM; in the data active = potentiation above about 30%; note: 0% is about no effect
TRPV1 agonist – agonists of human vanilloid receptor 1 (TRPV1). 0.19% of 320,000 active. Q8NER1. activation, % at 8.33 µM. AID 540275. TRPV1-expressing cells, Fluo-8 calcium influx, agonist mode; in the data active = activation above about 80%; inconclusive = between about 30% and that limit; note: 0% is about no effect
Target sequence (Q8NER1 whole entry, looked up): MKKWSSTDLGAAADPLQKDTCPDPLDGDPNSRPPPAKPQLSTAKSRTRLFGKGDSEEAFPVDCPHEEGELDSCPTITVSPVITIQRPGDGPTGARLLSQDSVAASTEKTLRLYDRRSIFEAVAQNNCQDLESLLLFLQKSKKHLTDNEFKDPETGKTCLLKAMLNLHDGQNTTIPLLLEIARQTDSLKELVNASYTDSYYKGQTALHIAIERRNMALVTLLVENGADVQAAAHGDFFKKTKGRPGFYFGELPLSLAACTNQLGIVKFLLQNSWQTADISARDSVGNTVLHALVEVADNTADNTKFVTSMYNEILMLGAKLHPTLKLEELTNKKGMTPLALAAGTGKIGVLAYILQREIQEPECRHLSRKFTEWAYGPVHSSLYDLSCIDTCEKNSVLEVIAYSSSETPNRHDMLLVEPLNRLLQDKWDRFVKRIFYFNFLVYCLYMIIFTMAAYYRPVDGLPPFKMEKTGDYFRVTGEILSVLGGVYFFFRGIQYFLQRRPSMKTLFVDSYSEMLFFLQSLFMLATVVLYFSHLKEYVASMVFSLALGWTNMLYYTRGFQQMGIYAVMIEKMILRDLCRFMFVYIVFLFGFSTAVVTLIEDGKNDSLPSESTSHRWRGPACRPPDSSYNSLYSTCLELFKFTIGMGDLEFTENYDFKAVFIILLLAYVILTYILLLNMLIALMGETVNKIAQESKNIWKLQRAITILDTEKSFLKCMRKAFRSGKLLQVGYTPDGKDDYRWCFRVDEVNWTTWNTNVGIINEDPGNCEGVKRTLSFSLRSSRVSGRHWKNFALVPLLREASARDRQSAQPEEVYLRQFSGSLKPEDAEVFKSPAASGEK
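Cells expressing TRPV1 were dye-loaded with Fluo-8 and read kinetically: 10 s baseline, 3 min after compound (agonist portion), then 2 min after EC20 capsaicin (allosteric enhancer portion). Calcium-bound dye fluorescence at 480/520 nm.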
D1 ag – agonists of human D1 dopamine receptor; P21728; HEK293 T-REx D1 cells, calcium flux, agonist mode; activation, % at 2 µM; 1% of 360,000 active; AID 504660; in the data active = activation above about 30%; note: 0% is about no effect
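Tetracycline-induced HEK293 TREx D1 cells, force-coupled to calcium signalling, were dye-loaded with a no-wash calcium kit. Compound was pin-added after a 10 s baseline. Fluorescence was read kinetically at 1 cycle/s for 180 s, with calcium rises flagged as agonism.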
D1 antagonist – human D1 dopamine receptor antagonism | 3.2% of 360,000 active | AID 504652 | P21728 | activity change, negative = inhibition, % at 10 µM | HEK293 TREx D1 cells, calcium flux, dopamine EC80; active compounds read low; in the data active = activity change below about -30%; note: % is set by controls: 0 for no effect and ±100 for the full control effect
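Compound effects on dopamine-evoked calcium signalling were measured in tetracycline-induced HEK293 Trex D1 cells. Dopamine at EC80 followed a 180 s compound pre-read, and fluorescence was tracked kinetically for 180 s more.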
TRPV1 PAM – human TRPV1 potentiation. TRPV1-expressing cells, Fluo-8 calcium influx, capsaicin EC20 potentiation. 0.02% of 320,000 active. Q8NER1. potentiation, % at 8.33 µM; in the data active = potentiation above about 80%; inconclusive = between about 30% and that limit; note: 0% is about no effect
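Cells expressing TRPV1 were dye-loaded with Fluo-8 and read kinetically: 10 s baseline, 3 min after compound (agonist portion), then 2 min after EC20 capsaicin (allosteric enhancer portion). Calcium-bound dye fluorescence at 480/520 nm.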
Starred values were filed as active, the others as inactive; ? = inconclusive; . = not tested or not shown.

SMILES | D1 potentiator | TRPV1 agonist | D1 ag | D1 antagonist | TRPV1 PAM
CC(C)N1CCc2c(sc(NC(=O)c3ccc(S(=O)(=O)N(C)C4CCCCC4)cc3)c2C(N)=O)C1 | -1 | . | 66* | -15 | .
Cc1ccc(NC(=O)C(C)OC(=O)Cc2c[nH]c3ccccc23)cc1 (stereo unspecified) | -2 | ? | -1 | -56* | -15
Cc1ccc(C)c(CN2C(=O)c3ccccc3Sc3ccc(C(=O)NCc4ccco4)cc32)c1 | -1 | . | 8 | 7 | .
COc1ccc(NC(=O)NNC(=O)COc2ccc3cc(Br)ccc3c2)c(OC)c1 | -1 | 1 | 5 | -32* | 9
CCn1cc(C(=O)NCCc2ccccc2)c(=O)c2cc(S(=O)(=O)N3CCOCC3)ccc21 | 1 | . | 0 | -2 | .
COc1ccc(N2CCN(C(CNC(=O)c3ccc(C)cc3)c3ccc4c(c3)OCO4)CC2)cc1 (stereo unspecified) | -5 | . | 1 | -22 | .
CCc1ccccc1NC(=O)CSc1nc2c(oc3ccccc32)c(=O)n1C | -5 | . | 1 | 10 | .
CN(C)S(=O)(=O)Oc1ccsc1C(=O)Nc1ccc(Br)cc1 | -6 | -2 | 2 | -1 | -10
CCOC(=O)C(Cc1ccccc1)NC(=O)CCc1nnc2ccc(N3CCCCC3)nn12 (stereo unspecified) | -5 | 2 | 2 | -33* | 6
Cc1nn(-c2ccccn2)c(C)c1Oc1ccccc1O | -8 | 0 | 6 | 24 | ?
Cc1cc2nc3s/c(=C/c4ccc(-c5ccccc5C(=O)O)o4)c(=O)n3c2cc1C | -2 | ? | 142* | -38* | 20
COc1ccc(Cn2c(-c3ccc(C)cc3)nc3c(c(=O)c4ccccc4n3C)c2=O)cc1 | 3 | -6 | 39* | 0 | 4
O=C(Nc1ccccc1F)c1nc(SCc2ccc(F)cc2)ncc1Cl | -2 | . | 16 | 6 | .
Nc1ccc(N2C(=O)c3ccccc3C2=O)c(Cl)c1 | -3 | 8 | -1 | -46* | -10
COc1ccccc1N/C(N)=N/c1nc(C)cc(C)n1 | -13 | -2 | 3 | -34* | 3
CCc1ccccc1Nc1ncnc2c1cnn2-c1ccc(Cl)cc1 | 2 | . | 3 | 6 | .
CCCCCCn1c(=O)[nH]c2nc3cc(N)ccc3nc2c1=O | 16 | ? | 451* | -14 | 1
Cc1cccc(-n2ncc3c(NNC(=O)c4ccccc4Cl)ncnc32)c1 | 0 | . | -1 | -1 | .
CCOc1ccc(S(=O)(=O)N2CCC(c3ccncc3)CC2)cc1 | -3 | . | 10 | -17 | .
NC(=O)C1CCN(C(=O)c2cc3n(n2)C(C(F)(F)F)CC(c2ccco2)N3)CC1 (stereo unspecified) | 12 | 5 | 0 | -40* | 15
O=C(Nc1cccc(C(=O)OCc2cc(=O)n3nc(C4CC4)sc3n2)c1)c1ccccc1 | 0 | . | 1 | 17 | .
Cc1nn(-c2ccc(C(=O)O)cc2)c2c1C(=O)CC(C)(C)C2 | -2 | 3 | 3 | -13 | 1
COc1cccc(-n2c(C)nc3c(cnn3-c3ccc(C)c(C)c3)c2=O)c1 | 2 | . | 8 | -48* | .
O=C1c2cccnc2C(Nc2ccccc2)N1Cc1ccco1 (stereo unspecified) | 3 | 2 | 1 | -4 | 11
Cc1ccc(F)cc1CNC(=O)C1CCC(=O)N(CCc2ccccc2)C1 (stereo unspecified) | 1 | -1 | 0 | 4 | 10
SMILES | D1 potentiator | TRPV1 agonist | D1 ag | D1 antagonist | TRPV1 PAM
CCOC(=O)[C@H]1[C@H]2COc3ccc(Cl)cc3[C@@H]2N2C(=O)c3cc(F)c(F)cc3NC(=O)[C@@]12C | -1 | 81* | 3 | -4 | 17
Cc1ccc(NC(=O)c2cnc3ccccc3n2)cc1C | 0 | 84* | 2 | 4 | -12
CCCCNC(=S)NCC(c1ccccc1)c1c[nH]c2ccccc12 (stereo unspecified) | 0 | ? | 2 | -9 | -28
O=C(Nc1ccc(Br)cc1)c1cc2ccccn2n1 | -6 | 85* | 1 | 4 | -26
CCOc1ccc(-c2oc3ccccc3c(=O)c2O)cc1OCC | -2 | . | 7 | 4 | .
CC(=O)NCCCc1nc2ccccc2n1Cc1cc(C)ccc1C | -2 | 89* | 1 | 19 | 2
Fc1ccc(Nc2nc(-c3ccncc3)cs2)cc1 | -11 | 0 | 1 | -52* | -1
CCN1C=C(Cc2ccc(F)cc2)C2=C(C1)C(c1ccc(F)cc1)C(C#N)=C(N)O2 (stereo unspecified) | -6 | 2 | 2 | -55* | 4
COc1cc(OC)c2c(C)cc(=O)oc2c1C(CCN1CCN(c2ccccc2)CC1)c1ccc2c(c1)OCO2 (stereo unspecified) | -9 | 7 | 5 | -79* | 12
CN1CCN(C(=O)CCN2C(=O)/C(=C\c3ccccc3F)SC2=S)CC1 | 10 | 5 | 96* | 51 | -5
COC(=O)c1cc(S(=O)(=O)Nc2nn(C)c3ccccc23)oc1C | -6 | -1 | 0 | -4 | 18
CCc1ccc(C(=O)NC2=NC(c3cc(OC)ccc3OC)CC(=O)N2)cc1 (stereo unspecified) | 1 | . | 2 | -6 | .
COc1ccccc1CNc1ncc(-c2ccccc2)n1C | -3 | 6 | 7 | -49* | -3
Oc1cccc(NC(=S)N=Nc2c(O)[nH]c3ccccc23)c1 | -19 | -3 | 7 | -31* | 5
CC(C)C(=O)Nc1nnc(SCC(=O)Nc2ccc3c(c2)OCO3)s1 | -6 | -1 | 12 | -41* | -4
CC(C(O)c1ccc(O)cc1)N1CCC(Cc2ccccc2)CC1 (stereo unspecified) | -3 | -1 | 7 | -50* | 2
Cc1ccc(NC(=O)CN(C)C(C)C(=O)Nc2ccc(S(=O)(=O)N3CCCC3)cc2)cc1 (stereo unspecified) | -16 | -2 | 3 | -3 | ?
CCOC(=O)c1c(NC(=O)/C=C/c2ccc(OCC)cc2)sc(C)c1C | -3 | . | 3 | -80* | .
COc1ccccc1N=c1scc(-c2ccc(S(=O)(=O)N3CCCC3)cc2)n1C | -1 | . | 21 | -34* | .
CCOC(=O)c1c(NC(=S)NNS(=O)(=O)c2ccc(Br)cc2)sc2c1CCCCC2 | -7 | 4 | 11 | -33* | 7
Cc1nn2c(=O)cc(COC(=O)c3cccc(NC(=O)c4ccc(F)cc4)c3)nc2s1 | 0 | . | -2 | 3 | .
COc1cccc(Cn2c(=O)n(-c3cc(C)cc(C)c3)c(=O)c3oc4ccccc4c32)c1 | -5 | . | 2 | -11 | .
Cc1nc2c(-c3ccccc3)c[nH]n2c(=O)c1Cc1ccccc1 | . | 12 | 36* | -20 | ?
O=C(Nc1ccc(N2CCOCC2)cc1)c1ccc(Br)o1 | -7 | 13 | 1 | -6 | -13
CC(C)c1ccc(OCc2cc(=O)n3c4c(sc3n2)CCCC4)cc1 | 1 | . | 1 | 4 | .

Source: PubChem BioAssay (National Center for Advancing Translational Sciences (NCATS))
